Measured values published in PubChem BioAssay (EPA / NIEHS).
Inconclusive results are not listed. The source holds several records for some structures; these can differ, active in one and inactive in another. Activity calls are given as the source filed them. How the source made its calls, unless noted: active means hit-call score of the fitted dose curve at least 0.9, where 1 is the maximum; inconclusive means response in the unintended direction; inactive means score below 0.9.

Legend:
[1] = test system: Sodium/Iodide Symporter (NIS), SLC5A5 (gene 6528); experiment: CPHEA_Stoker_NIS_Inhibition_RAIU: CPHEA's Radioactive Iodide Uptake (RAIU) Assay for Sodium/Iodide Symporter (NIS) Inhibition, Stoker and Laws Labs (AID 2283841)
Method in brief: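 HEK293T cells stably expressing human NIS (hNIS-HEK293T-EPA) were exposed to test chemicals at 0.001–100uM (0.5% final DMSO) with 125I at a final 329pM in HBSS/10mM HEPES pH 7.4. After 2 hours at room temperature and ice-cold washes, intracellular 125I was counted as CPM and normalized to DMSO wells.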

[2] = CPHEA_Stoker_NIS_Cytotoxicity: Cytotoxicity Assessment for CPHEA's Radioactive Iodide Uptake (RAIU) Assay for Sodium/Iodide Symporter (NIS) Inhibition, Stoker and Laws Labs (AID 2283897);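 on AC50: active means loss of ATP signal versus DMSO meaning cytotoxicity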
Method in brief: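 hNIS-HEK293T-EPA human kidney cells were exposed for 2 hours at room temperature to test chemicals (0.001–100uM, 0.5% final DMSO) in HEPES-buffered HBSS, pH 7.4. Viability was read as ATP content by luciferase bioluminescence, loss of signal versus DMSO.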

[3] = CEETOX_H295R_OHPREG_noMTC: CeeTox H295R High-throughput Steroidogenesis Assay for OH-Pregnenolone (OHPREG), maximum tolerated concentration (MTC) filtered results only (AID 2283912; active means hit-call score of the fitted dose curve at least 0.9, where 1 is the maximum; inactive means score below 0.9); conditions: actives raise or lower the signal
Method in brief: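 H295R human adrenal cells, forskolin-prestimulated (10 uM, 48 h), then exposed to test chemical in 0.1% DMSO for 48 h. 17alpha-hydroxypregnenolone in medium measured by HPLC-MS/MS after MTBE extraction; bidirectional fit versus DMSO, concentrations not MTC-filtered.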

[4] = CEETOX_H295R_OHPROG_noMTC: CeeTox H295R High-throughput Steroidogenesis Assay for OH-Progesterone (OHPROG), maximum tolerated concentration (MTC) filtered results only (AID 2283914; active means hit-call score of the fitted dose curve at least 0.9, where 1 is the maximum; inactive means score below 0.9); conditions: actives raise or lower the signal
Method in brief: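 H295R human adrenal cells prestimulated 48 h with 10 uM forskolin, then exposed 48 h to test chemical (0.1% DMSO final). Medium 17alpha-hydroxyprogesterone extracted with MTBE, quantified by HPLC-MS/MS; bidirectional fit versus DMSO, concentrations not MTC-filtered.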

[5] = CEETOX_H295R_ESTRADIOL_noMTC: CeeTox H295R High-throughput Steroidogenesis Assay for Estradiol, maximum tolerated concentration (MTC) filtered results only (AID 2283919; active means hit-call score of the fitted dose curve at least 0.9, where 1 is the maximum; inactive means score below 0.9); conditions: actives raise or lower the signal
Method in brief: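 H295R human adrenal cells pre-stimulated 48 h with 10 uM forskolin, then exposed 48 h to chemical (0.1% DMSO final). Estradiol in medium measured by HPLC-MS/MS after MTBE extraction and dansyl derivatization; bidirectional fit versus DMSO, concentrations not MTT-filtered.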

[6] = CEETOX_H295R_PROG_noMTC: CeeTox H295R High-throughput Steroidogenesis Assay for Progesterone (PROG), maximum tolerated concentration (MTC) filtered results only (AID 2283920; active means hit-call score of the fitted dose curve at least 0.9, where 1 is the maximum; inactive means score below 0.9); conditions: actives raise or lower the signal
Method in brief: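 H295R human adrenal cells were prestimulated 48 h with 10 uM forskolin, then exposed 48 h to test chemical (0.1% DMSO final). Progesterone in medium was quantified by HPLC-MS/MS; bidirectional fitting versus DMSO, concentrations not MTC-filtered.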

[7] = CEETOX_H295R_ESTRONE_noMTC: CeeTox H295R High-throughput Steroidogenesis Assay for Estrone, maximum tolerated concentration (MTC) filtered results only (AID 2283921; active means hit-call score of the fitted dose curve at least 0.9, where 1 is the maximum; inactive means score below 0.9); conditions: actives raise or lower the signal
Method in brief: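 H295R cells prestimulated 48 h with 10 uM forskolin, then exposed 48 h to chemical in 0.1% DMSO; medium estrone measured by HPLC-MS/MS after MTBE extraction and dansyl derivatization, fitted bidirectionally versus DMSO without MTT-based MTC filtering.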

[8] = CEETOX_H295R_11DCORT_noMTC: CeeTox H295R High-throughput Steroidogenesis Assay for 11-Deoxycortisol (11DCORT), maximum tolerated concentration (MTC) filtered results only (AID 2283911; active means hit-call score of the fitted dose curve at least 0.9, where 1 is the maximum; inactive means score below 0.9); conditions: actives raise or lower the signal
Method in brief: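 Values carry no filtering for maximum tolerated concentration: medium from forskolin-primed (10 uM, 48 h) H295R cells after 48 h chemical exposure (0.1% DMSO) was MTBE-extracted, and 11-deoxycortisol quantified by reverse-phase HPLC-MS/MS. Fitting was bidirectional against DMSO.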

[9] = CEETOX_H295R_ANDR_noMTC: CeeTox H295R High-throughput Steroidogenesis Assay for Androstenedione (ANDR), maximum tolerated concentration (MTC) filtered results only (AID 2283915; active means hit-call score of the fitted dose curve at least 0.9, where 1 is the maximum; inactive means score below 0.9); conditions: actives raise or lower the signal
Method in brief: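 H295R cells, passage 10 or below, prestimulated 48 h with 10 uM forskolin, then exposed 48 h to chemical in 0.1% DMSO. Medium androstenedione extracted with MTBE, quantified by HPLC-MS/MS; concentrations not MTC-filtered; bidirectional fit versus DMSO.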

[10] = CEETOX_H295R_CORTISOL_noMTC: CeeTox H295R High-throughput Steroidogenesis Assay for Cortisol, maximum tolerated concentration (MTC) filtered results only (AID 2283916; active means hit-call score of the fitted dose curve at least 0.9, where 1 is the maximum; inactive means score below 0.9); conditions: actives raise or lower the signal
Method in brief: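 H295R adrenal cells were pre-stimulated 48 h with 10 uM forskolin, then exposed 48 h to test chemical in 0.1% DMSO. Medium cortisol was measured by MTBE extraction and HPLC-MS/MS; bidirectional fit versus DMSO, concentrations not MTC-filtered.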

[11] = CEETOX_H295R_CORTIC_noMTC: CeeTox H295R High-throughput Steroidogenesis Assay for Corticosterone (CORTIC), maximum tolerated concentration (MTC) filtered results only (AID 2283917; active means hit-call score of the fitted dose curve at least 0.9, where 1 is the maximum; inactive means score below 0.9); conditions: actives raise or lower the signal
Method in brief: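 H295R, 10 uM forskolin prestim 48 h → test chem (0.1% DMSO final) 48 h → media MTBE extraction → HPLC-MS/MS corticosterone. Bidirectional fit vs DMSO baseline; no MTT-based MTC filtering.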

[12] = CEETOX_H295R_DOC_noMTC: CeeTox H295R High-throughput Steroidogenesis Assay for DOC, maximum tolerated concentration (MTC) filtered results only (AID 2283918; active means hit-call score of the fitted dose curve at least 0.9, where 1 is the maximum; inactive means score below 0.9); conditions: actives raise or lower the signal
Method in brief: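 H295R cells prestimulated 48 h with 10 uM forskolin, then exposed 48 h to test chemical (0.1% DMSO final). Medium 11-deoxycorticosterone extracted with MTBE, quantified by HPLC-MS/MS; bidirectional fit versus DMSO, concentrations not MTC-filtered.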

[13] = CEETOX_H295R_TESTO_noMTC: CeeTox H295R High-throughput Steroidogenesis Assay for Testosterone (TESTO), maximum tolerated concentration (MTC) filtered results only (AID 2283924; active means hit-call score of the fitted dose curve at least 0.9, where 1 is the maximum; inactive means score below 0.9); conditions: actives raise or lower the signal
Method in brief: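 H295R cells prestimulated 48 h with 10 uM forskolin, then exposed 48 h to chemicals in 0.1% DMSO final. Testosterone in medium quantified by MTBE extraction and HPLC-MS/MS; bidirectional fit versus DMSO, concentrations […] filtered by MTT-based maximum tolerated concentration.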

[14] = molecular target: frog Thyroid hormone Receptor alpha (TRa), thra-a (gene 397942) (UniProt P15204); experiment: ATG_frTRa_XSP2: Attagene TRANS-FACTORIAL Multi-Species (XSP2) HepG2 Assay for frog Thyroid hormone Receptor alpha (TRa) (AID 2283839)
Method in brief: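 Reporter transcripts were measured by RT-PCR with capillary electrophoresis after 24 h dosing of HepG2 carrying transiently transfected multi-reporter units, including a chimeric frog TRa-GAL4 construct. Activity was taken as increase over DMSO vehicle.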

[15] = molecular target: human Thyroid hormone Receptor beta (TRb), THRB (gene 7068) (UniProt P10828); experiment: ATG_hTRb_XSP2: Attagene TRANS-FACTORIAL Multi-Species (XSP2) HepG2 Assay for human Thyroid hormone Receptor beta (TRb) (AID 2283840);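 further: actives raise reporter mRNA so potency reflects agonist-like gain of signal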
Method in brief: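 Activity of exogenous human TRb–Gal4 fusion measured by reporter mRNA from RT-PCR and capillary electrophoresis, 24 h after dosing transfected HepG2. 6-alpha-fluorotestosterone (3 nM) and norgestrel (1.5 nM) present. Gain-of-signal fit relative to DMSO.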

Chain of human Thyroid hormone Receptor beta (TRb), THRB (gene 7068) (P10828 whole entry, looked up, the tested form may be a part): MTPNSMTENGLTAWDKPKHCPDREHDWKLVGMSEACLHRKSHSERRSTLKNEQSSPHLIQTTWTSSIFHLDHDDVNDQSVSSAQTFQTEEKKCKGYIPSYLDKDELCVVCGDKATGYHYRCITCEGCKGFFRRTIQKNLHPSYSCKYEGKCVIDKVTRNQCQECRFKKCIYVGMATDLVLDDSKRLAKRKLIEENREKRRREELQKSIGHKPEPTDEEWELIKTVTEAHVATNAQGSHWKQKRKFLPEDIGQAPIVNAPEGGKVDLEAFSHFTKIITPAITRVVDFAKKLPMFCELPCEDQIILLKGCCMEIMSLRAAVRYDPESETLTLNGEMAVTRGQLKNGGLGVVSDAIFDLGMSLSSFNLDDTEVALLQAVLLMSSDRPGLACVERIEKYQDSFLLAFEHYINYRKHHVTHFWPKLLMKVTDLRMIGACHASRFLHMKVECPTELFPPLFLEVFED
Chain of frog Thyroid hormone Receptor alpha (TRa), thra-a (gene 397942) (P15204 whole entry, looked up, the tested form may be a part): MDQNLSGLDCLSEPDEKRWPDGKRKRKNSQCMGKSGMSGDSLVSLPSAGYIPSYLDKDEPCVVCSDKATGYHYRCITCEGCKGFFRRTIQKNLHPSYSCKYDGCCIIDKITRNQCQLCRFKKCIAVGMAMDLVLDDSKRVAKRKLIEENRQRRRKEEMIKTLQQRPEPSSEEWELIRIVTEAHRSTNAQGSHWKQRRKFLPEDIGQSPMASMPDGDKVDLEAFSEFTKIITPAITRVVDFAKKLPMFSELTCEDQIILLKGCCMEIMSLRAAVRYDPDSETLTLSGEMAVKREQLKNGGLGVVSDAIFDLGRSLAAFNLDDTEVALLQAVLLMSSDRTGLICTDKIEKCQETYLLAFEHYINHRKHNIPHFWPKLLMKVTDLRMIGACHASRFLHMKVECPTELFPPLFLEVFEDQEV

COC(=O)C(C)Oc1ccc(Oc2ncc(C(F)(F)F)cc2Cl)cc1 (configuration not stated)
outcome [1]: inactive | outcome [2]: inactive | AC50 [3]: 14.1 µM (active) | AC50 [4]: 1.86 µM (active) | AC50 [5]: 23.5 µM (active) | AC50 [6]: 35.1 µM (active) | AC50 [7]: 27.9 µM (active)

O=C(O)C(F)(F)OC(F)(F)C(F)(F)OC(F)(F)C(F)(F)C(F)(F)C(F)(F)F
outcome [1]: inactive

[Na+]
AC50 [1]: 5.73 µM (active) | outcome [2]: inactive

CCCCCCCCCCOC(=O)c1ccccc1C(=O)OCCCCCCCC
AC50 [8]: 45.7 µM (active) | AC50 [3]: 41.3 µM (active) | AC50 [4]: 40.4 µM (active) | AC50 [9]: 44 µM (active) | outcome [10]: inactive | outcome [11]: inactive | AC50 [12]: 33.3 µM (active) | outcome [5]: inactive | AC50 [6]: 39.1 µM (active) | outcome [7]: inactive | AC50 [13]: 43 µM (active)

CC(=O)OC(C)(C)C
outcome [1]: inactive | outcome [2]: inactive

CCC(C)COC(=O)CC(C)C (configuration not stated)
outcome [1]: inactive

CC/C(=C(\c1ccccc1)c1ccc(OCCN(C)C)cc1)c1ccccc1
outcome [14]: inactive | outcome [15]: inactive | outcome [1]: inactive | AC50 [2]: 36.2 µM (active) | outcome [2]: inactive

CC(=O)C1=C(C)[C@@H]2C[C@@]3(C1)[C@H](C)CC[C@H]3C2(C)C
outcome [1]: inactive | outcome [2]: inactive

CC(C)(C)c1ccc(S)cc1
outcome [14]: inactive

COC(=O)c1cccc(C(=O)OC)c1
outcome [3]: inactive | outcome [4]: inactive | outcome [9]: inactive | outcome [5]: inactive | outcome [6]: inactive | outcome [7]: inactive | outcome [13]: inactive

CCCCCCOc1ccc(O)cc1
outcome [1]: inactive | outcome [2]: inactive

C=C(C)C(=O)OCCC(F)(F)C(F)(F)C(F)(F)C(F)(F)C(F)(F)C(F)(F)C(F)(F)C(F)(F)F
outcome [1]: inactive

CCCCCC(=O)O[C@]1(C(C)=O)CC[C@H]2[C@@H]3CCC4=CC(=O)CC[C@]4(C)[C@H]3CC[C@@]21C
outcome [15]: inactive | outcome [1]: inactive | outcome [2]: inactive

CCCCCCCCCCCCOCCOS(=O)(=O)O
AC50 [1]: 9.92 µM (active) | outcome [2]: inactive
